Compound activity as filed in PubChem.
Hits are enriched below; roughly 11% of the tested compounds scored in any of these assays.
PNC inhibitor: High Content Assay for Compounds that inhibit the Assembly of the Perinucleolar Compartment; PC3M PTB-GFP, PNC prevalence imaging, 16 h; hits give low values; activity change (PNC), negative = inhibition, % at 10 µM; 140,000 compounds, 3.1% hits;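 active means readout at or below -70, meaning at least 70% loss of cells showing the perinucleolar compartment, a nuclear body marking cancer cells; inconclusive means readout between -30 and a set limit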;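 further: plate controls were DMSO wells for no effect and camptothecin positive control wells for full effect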
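PC3M cells stably expressing PTB-GFP, 750–1000 cells/well, treated 16 h at 37 °C with compound (23 nl of library stock), in duplicate. After paraformaldehyde fixation and Hoechst stain, imaged at 20x; PNC prevalence scored by image analysis.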
HTT aggregate: qHTS Multiplex Assay to Identify Dual Action Probes in a Cell Model of Huntington: Aggregate Formation (GFP). PC12 HttQ103-GFP aggregates, Acumen cytometry, 40 h. Potency, µM (titrated, usually from 46.1 µM), for inactives: at the top dose activity change, negative = inhibition, actives largely listed as inhibitors. 220,000 compounds, 1.1% hits; further: potency means the concentration at half of the fitted maximal effect; on the % scale 0 is the no-effect control and ±100 the full control effect; nearly all actives have a fitted effect of over 60% in size
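PC12 cells with ecdysone-inducible HTT exon1 Q103-GFP, induced by 100 nM tebufenozide, given compounds in a concentration series. GFP aggregates (1–25 um, 6 SD above background) counted in lysates by laser-scanning cytometry, 488 nm excitation.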
HPGD inh: qHTS Assay for Inhibitors of HPGD (15-Hydroxyprostaglandin Dehydrogenase); 15-hydroxyprostaglandin dehydrogenase [NAD(+)] (Homo sapiens), P15428; purified HPGD, NADH fluorescence kinetic, PGE2 substrate; Potency, µM, inactives show at the top dose activity change, negative = inhibition, actives largely listed as inhibitors; 150,000 compounds, 4.3% hits; AID 894, 2007; active means well fitted inhibition curve with a large enough effect, not every such curve was filed as active; inconclusive means small, poorly fitted or top-dose-only effect, or another doubt; inactive means no such curve, though single readings can be large or run the other way; further: potency means the concentration at half of the fitted maximal effect; on the % scale 0 is the no-effect control and ±100 the full control effect
Target sequence (P15428 whole entry, looked up): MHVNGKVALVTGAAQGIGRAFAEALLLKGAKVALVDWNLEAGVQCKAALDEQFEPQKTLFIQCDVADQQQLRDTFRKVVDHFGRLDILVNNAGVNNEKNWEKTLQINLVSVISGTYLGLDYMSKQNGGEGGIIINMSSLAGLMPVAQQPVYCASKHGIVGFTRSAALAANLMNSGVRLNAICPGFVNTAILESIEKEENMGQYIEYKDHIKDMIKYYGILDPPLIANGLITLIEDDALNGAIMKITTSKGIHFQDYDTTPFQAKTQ
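20 nM HPGD preincubated 15 min at room temperature with compound in 50 mM Tris-HCl pH 8, 0.01% Tween 20. Started with 1 mM NAD+ and 30 uM prostaglandin E2; NADH fluorescence (360/450 nm) read 5 times over 30-s intervals, last minus first.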
GoLoco inh red: qHTS Assay for Inhibitors of RGS12 GoLoco Motif Activity (Red Fluorophore); Guanine nucleotide-binding protein G(i) subunit alpha-1 (Homo sapiens), P63096; Gai1:RGS12 GoLoco peptide FP, rhodamine, 10 min; Potency, µM (titrated, usually from 61.6 µM), without a hit: at the highest dose activity, negative = inhibition, actives largely listed as inhibitors; 230,000 compounds, 0.44% hits; AID 880, 2007; active means well fitted inhibition curve with a large enough effect, not every such curve was filed as active; inactive means no such curve, though single readings can be large or run the other way; further: potency means the concentration at half of the fitted maximal effect; on the % scale 0 is the no-effect control and ±100 the full control effect; nearly all actives have a fitted effect of over 30% in size
Target sequence (P63096 whole entry, looked up): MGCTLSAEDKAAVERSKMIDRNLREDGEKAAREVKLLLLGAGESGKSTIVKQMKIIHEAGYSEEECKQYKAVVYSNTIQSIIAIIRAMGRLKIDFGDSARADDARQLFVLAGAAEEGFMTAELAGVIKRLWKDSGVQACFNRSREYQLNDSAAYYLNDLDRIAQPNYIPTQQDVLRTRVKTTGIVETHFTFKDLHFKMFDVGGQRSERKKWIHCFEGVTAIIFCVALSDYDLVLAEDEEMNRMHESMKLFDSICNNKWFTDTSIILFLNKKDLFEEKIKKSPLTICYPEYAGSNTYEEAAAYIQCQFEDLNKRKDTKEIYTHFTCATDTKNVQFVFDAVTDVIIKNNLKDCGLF
HTT cytoprotect: qHTS Multiplex Assay to Identify Dual Action Probes in a Cell Model of Huntington: Cytoprotection (ATP); 230,000 compounds, 0.14% hits; PC12 HTT-Q103 induced, cytoprotection, ATP luminescence, 40 h; Potency, µM (titrated, usually from 56.4 µM), without a hit: cytoprotection (ATP increase), actives largely listed as activators; further: potency means the concentration at half of the fitted maximal effect; % of control where 0% means no effect; nearly all actives have a fitted effect of over 45% in size
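Compounds added alongside 100 nM tebufenozide, which induces toxic Q103 huntingtin exon 1-GFP in stable PC12 cells; surviving cells quantified by luminescent ATP measurement. Medium: phenol red-free DMEM, 5% equine and 5% calf serum.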
ALDH1A1 inh: qHTS Assay for Inhibitors of Aldehyde Dehydrogenase 1 (ALDH1A1) | Purified ALDH1A1, NADH fluorescence, propionaldehyde substrate | Potency, µM (titrated, usually from 75.3 µM), for the others: top-dose activity, negative = inhibition, actives largely listed as inhibitors | 220,000 compounds, 7.3% hits | AID 1030, 2008; active means well fitted inhibition curve with a large enough effect, not every such curve was filed as active; inconclusive means small, poorly fitted or top-dose-only effect, or another doubt; inactive means no such curve, though single readings can be large or run the other way;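 further: potency means the concentration at half of the fitted maximal effect; plate controls were no enzyme wells and a reference inhibitor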
An asterisk follows results filed as active; [ ] = dose if it differs, or a comment. Unless noted, the call rests on the fitted dose curve; in most records, active means well fitted curve in the direction sought with a large enough effect; inconclusive means small, poorly fitted or top-dose-only effect, or another doubt; inactive means no such curve, though single readings can be large; an effect the other way counts as inactive or inconclusive.

`COc1cccc(NC(=O)CN2CCSc3ccccc32)c1` gave HTT aggregate -6.4%, GoLoco inh red 0.6%, HTT cytoprotect -8.9% and ALDH1A1 inh 18.9µM*.
`Cc1ccc2[nH]c3c(c2c1)CN(C(=O)CN1CCN(C(=O)c2ccco2)CC1)CC3` gave HTT aggregate -6.6%[9.22 µM], GoLoco inh red -50.7% and HTT cytoprotect 4.7%[10 µM].
`CCC(C)/C(C)=N/NC(=O)c1ccc(CSc2nc3ccccc3s2)cc1` (stereo not drawn) gave PNC inhibitor 2.7, HTT aggregate -10.2%, HPGD inh 20µM*, GoLoco inh red 13.7% and ALDH1A1 inh 20µM*.
CN(C)c1ccc2nc3c(C(=O)O)cc(=O)c(O)c-3oc2c1 was read as HPGD inh -26.4%, GoLoco inh red 2.9%[14.2 µM], HTT cytoprotect -5.2%[10 µM] and ALDH1A1 inh 3.2%[13.5 µM].
`CCC(C)NC(=O)C1CCCN1S(=O)(=O)c1ccc(Cl)cc1` (stereo not drawn) gave PNC inhibitor -118.9*, HTT aggregate -2.9%, HPGD inh -11.7%, GoLoco inh red -3.5%, HTT cytoprotect 24.2%[10 µM] and ALDH1A1 inh 6.7%.
Screening O=C(/C=C\c1cccs1)c1c(O)ccc2ccc(=O)oc12 returned PNC inhibitor 105.5, HTT aggregate 11.2µM*, HPGD inh inconclusive, GoLoco inh red -3.7%, HTT cytoprotect 11.6%[10 µM] and ALDH1A1 inh inconclusive.
Screening COc1ccc(C2C(Oc3ccccc3)C(=O)N2c2cc(C)ccc2C)cc1OC (stereo not drawn) returned PNC inhibitor -89.0*, HTT aggregate 25.3%, HPGD inh -9.5%, GoLoco inh red -7.2%, HTT cytoprotect -20.1% and ALDH1A1 inh 0.1%.
`C[C@@]12CCC(=O)C=C1CC[C@H]1C2[C@@H](O)C[C@]2(C)[C@@H]1CC[C@@]2(O)C(=O)CO` (stereo partly drawn) gave HPGD inh -1.7%, GoLoco inh red 19.1%[14.2 µM] and ALDH1A1 inh 6.5%[13.5 µM].
For Cc1cc(C)c(C(=O)/C=C/c2ccco2)c(=O)[nH]1 the results were HTT aggregate 5.3%[9.22 µM], GoLoco inh red -5.5%, HTT cytoprotect 7.0%[10 µM] and ALDH1A1 inh 11.2µM*.
For CN(C)c1ccc(-c2nc(Nc3ccncc3)c3ccccc3n2)cc1 the results were HPGD inh inconclusive, GoLoco inh red 1.5%, HTT cytoprotect -97.0% and ALDH1A1 inh -5.0%.
`Cn1cnc2cc(OC(=O)c3ccccc3)ccc21` gave PNC inhibitor 23.3, HTT aggregate -8.8%, HPGD inh -7.5%, GoLoco inh red -2.9%, HTT cytoprotect -19.3% and ALDH1A1 inh -8.7%.
CCc1nnc(NS(=O)(=O)c2ccc(Nc3ccc4nonc4c3[N+](=O)[O-])cc2)s1 was read as HTT aggregate 18.9%[9.22 µM], GoLoco inh red 10.3%, HTT cytoprotect 18.9%[10 µM] and ALDH1A1 inh 27.0%.
Screening CN(Cc1ccccc1)S(=O)(=O)c1ccc(Cl)nc1 returned PNC inhibitor 64.8, HTT aggregate -8.0%, HPGD inh -22.4%, GoLoco inh red 5.7%, HTT cytoprotect -7.2% and ALDH1A1 inh 22.4µM*.
Screening CCCn1c(Sc2nc3c(c(=O)[nH]c(=O)n3C)n2CCC)nc2c1c(=O)[nH]c(=O)n2C returned PNC inhibitor 13.4, HTT aggregate -0.4%, HPGD inh 14.1µM*, GoLoco inh red 4.8%, HTT cytoprotect 18.0% and ALDH1A1 inh -8.7%.
O=C(CSc1nnc(-c2ccccc2Cl)o1)N1CCCCC1 was read as PNC inhibitor 1.8, HTT aggregate 4.8%, HPGD inh 25.1µM*, GoLoco inh red 5.9%, HTT cytoprotect -3.9%[10 µM] and ALDH1A1 inh inconclusive.
For Cc1noc(C)c1C(=O)N1CCC2(CC1)CN(c1ncccn1)C2 the results were HPGD inh inconclusive, GoLoco inh red 4.2%, HTT cytoprotect -9.5% and ALDH1A1 inh inconclusive.
`CN(C)c1ccc(NC(=O)/C=C/c2ccccc2Cl)cc1` gave PNC inhibitor 21.7, HTT aggregate -11.0%, HPGD inh -10.7%, GoLoco inh red -19.3%, HTT cytoprotect -0.7%[10 µM] and ALDH1A1 inh inconclusive.
Screening O=C(Nc1ccccc1)OC[C@H](CN1CCCCC1)OC(=O)Nc1ccccc1 returned HTT aggregate 16.4%[20.6 µM], HPGD inh -4.8%, GoLoco inh red -4.4%[21.6 µM], HTT cytoprotect 9.3%[40.3 µM] and ALDH1A1 inh -11.9%[20.9 µM].
For COc1cc(/C=C/C(=O)c2cccs2)cc(OC)c1OC the results were HPGD inh 28.2µM*, GoLoco inh red -2.3%, HTT cytoprotect inconclusive and ALDH1A1 inh 10µM*.
For NCCC[C@@H](CC(=O)N[C@@H]1CCNC[C@H]1C(=O)N[C@H](CC(=O)N[C@@H](CCC(=O)O)CC(=O)O)Cc1c[nH]c2ccccc12)NC(=O)C[C@H](CO)NC(=O)[C@@H]1CCCC[C@H]1N the results were HPGD inh -11.5%, GoLoco inh red -1.5%, HTT cytoprotect -23.2% and ALDH1A1 inh -11.9%.
For O=C1C2C3C=CC(CNS(=O)(=O)c4ccccc4[N+](=O)[O-])(O3)C2C(=O)N1c1ccccc1 (stereo not drawn) the results were HTT aggregate inconclusive, GoLoco inh red -20.4% and ALDH1A1 inh 0.891µM*.
C#CC[N+]1(CC#Cc2ccccc2)CCOCC1 was read as PNC inhibitor inconclusive, HTT aggregate -1.0%[9.22 µM], HPGD inh -14.6%, GoLoco inh red -10.9%, HTT cytoprotect 1.7% and ALDH1A1 inh -30.5%.
`COc1cc2[nH]c3c(N4CCN(c5ccccn5)CC4)ncnc3c2cc1OC` gave PNC inhibitor 22.9, HTT aggregate 20µM*, HPGD inh inconclusive, GoLoco inh red -3.3%, HTT cytoprotect -165.3%[0.074 µM] and ALDH1A1 inh inconclusive.
Screening O=C(c1ccccc1)c1ncc(C(F)(F)F)cc1Cl returned PNC inhibitor 27.1, HTT aggregate -15.5%, HPGD inh 31.6µM*, GoLoco inh red -15.0%, HTT cytoprotect 10.4%[10 µM] and ALDH1A1 inh -5.8%.
For Cc1ccccc1-c1nc(N(C)C)c2ccccc2n1 the results were GoLoco inh red 7.8%, HTT cytoprotect -24.4% and ALDH1A1 inh 6.6%.
Screening COc1cccc(NC(=O)CCc2nc(-c3ccccc3F)no2)c1 returned PNC inhibitor -21.0, HTT aggregate inconclusive, HPGD inh -5.6%, GoLoco inh red 1.9%, HTT cytoprotect -10.5% and ALDH1A1 inh 0.0%.
